Results filed as inconclusive are left out. A call without a number means that no potency is given here. Calls of active or inactive are those of the source. Unless noted, calls follow the shape of the dose curve; as a rule, active = well fitted activation curve with a large enough effect in the main read-out, with a control signal flat (not every such curve was filed as active); inconclusive = small, poorly fitted or top-dose-only effect, or effect the other way, or a change in a side signal; inactive = flat fitted curve, though single readings scatter.

Cytochrome P450 2D6 (Homo sapiens), sequence (P10635 whole entry, looked up): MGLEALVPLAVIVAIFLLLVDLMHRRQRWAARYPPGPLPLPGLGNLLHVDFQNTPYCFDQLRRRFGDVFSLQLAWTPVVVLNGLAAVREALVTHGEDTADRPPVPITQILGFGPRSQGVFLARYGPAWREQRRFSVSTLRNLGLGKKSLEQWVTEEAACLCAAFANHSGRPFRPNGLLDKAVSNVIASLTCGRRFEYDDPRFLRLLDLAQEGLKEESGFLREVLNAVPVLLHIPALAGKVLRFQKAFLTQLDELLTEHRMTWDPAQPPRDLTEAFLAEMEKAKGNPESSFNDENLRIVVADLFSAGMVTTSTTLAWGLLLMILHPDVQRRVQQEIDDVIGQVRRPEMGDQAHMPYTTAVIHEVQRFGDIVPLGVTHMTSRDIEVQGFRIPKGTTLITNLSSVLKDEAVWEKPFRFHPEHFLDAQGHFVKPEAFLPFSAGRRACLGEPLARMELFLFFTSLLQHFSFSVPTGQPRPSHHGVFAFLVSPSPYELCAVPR

The target of the first assay is 3',5'-cyclic-AMP phosphodiesterase 4B (Homo sapiens) (UniProt Q07343). The assay can be described thus: qHTS Assay for Inhibitors of PDE-IV (AID 607). As to conditions: HEK293 ACTOne CNG channel cells, membrane potential fluorescence; series mostly up to 22.9 µM. A digest of the protocol: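 Live HEK293 cells with a modified cyclic nucleotide-gated (CNG) channel report intracellular cAMP via membrane-potential dye fluorescence (ex 535/em 590 nm). Endogenous PDE-IV was targeted. Compounds were tested at up to 22.9 uM final; RO 20-1724 100 uM served as control.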
3',5'-cyclic-AMP phosphodiesterase 4B (Homo sapiens), sequence (Q07343 whole entry, looked up): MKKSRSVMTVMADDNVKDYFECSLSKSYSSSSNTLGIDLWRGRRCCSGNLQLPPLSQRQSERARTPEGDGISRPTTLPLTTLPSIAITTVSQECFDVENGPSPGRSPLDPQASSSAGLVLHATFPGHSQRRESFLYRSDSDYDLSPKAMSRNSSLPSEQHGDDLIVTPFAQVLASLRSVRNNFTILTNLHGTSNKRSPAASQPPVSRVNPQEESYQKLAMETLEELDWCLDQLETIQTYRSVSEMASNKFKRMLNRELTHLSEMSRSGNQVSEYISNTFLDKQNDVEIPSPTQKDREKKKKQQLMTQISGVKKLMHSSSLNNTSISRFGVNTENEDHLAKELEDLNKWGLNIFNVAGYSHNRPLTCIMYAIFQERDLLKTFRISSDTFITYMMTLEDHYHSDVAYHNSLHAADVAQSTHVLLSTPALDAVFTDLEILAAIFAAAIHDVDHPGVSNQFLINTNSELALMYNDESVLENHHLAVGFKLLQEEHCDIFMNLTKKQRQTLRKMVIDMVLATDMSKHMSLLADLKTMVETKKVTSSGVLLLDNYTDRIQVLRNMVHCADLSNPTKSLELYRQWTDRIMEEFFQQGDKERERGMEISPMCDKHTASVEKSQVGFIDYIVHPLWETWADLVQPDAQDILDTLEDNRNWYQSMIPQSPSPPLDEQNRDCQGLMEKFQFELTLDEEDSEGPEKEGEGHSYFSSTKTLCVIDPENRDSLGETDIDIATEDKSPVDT
Consider `Cc1noc(C)c1C(=O)N1CCC2(CC1)CN(c1cccc(-c3ccccc3)c1)C2`, for which the Potency entry is “inactive”.
Turning to `O=C1c2ccccc2[C@@H]([C@@H]2c3ccccc3C(=O)c3cc(Br)ccc32)c2ccc(Br)cc21`, the Potency result is “inactive”.
The same measure, in the same setting: under `O=C(O)c1ccccc1-c1ccccc1C(=O)c1ccccc1` stands “inactive”.
Turning to `N[C@@H](CSCc1ccccc1)C(=O)O`, the Potency result was “inactive”.
On to `O=C1c2ccccc2C(=O)c2c(Nc3cc4c5c(ccc6c7ccc8c9c(cc(Nc%10cccc%11c%10C(=O)c%10ccccc%10C%11=O)c(c3c56)c97)-c3ccccc3C8=O)C(=O)c3ccccc3-4)cccc21`, for which the Potency result is “inactive”.
As for `O=S(=O)(O)c1ccc(NN(c2c(O)ccc3ccccc23)S(=O)(=O)O)cc1`, the Potency entry was “inactive”.
In the case of `O=S(=O)(O)c1ccc(-c2nnc(-c3ccccn3)nc2-c2ccc(S(=O)(=O)O)o2)o1`, the Potency entry is “inactive”.
Regarding `COc1ccc(C(=O)N2CCC3(CC2)CN(c2ccccc2)C3)cc1`, the Potency entry is “inactive”.
Regarding `C[C@@H]1CCCC(CC(=O)O)(CC(=O)O)C1`, the Potency result was “inactive”.
Same read-out and setting: the entry for `CN(C)c1ccc(C(c2ccc(N(C)C)cc2)c2ccc([N+](=O)[O-])cc2)cc1` is “inactive”; for `O=C(O)C1C(C(=O)O)C(C(=O)O)C1C(=O)O` (configuration not stated) it is “inactive”; for `Nc1nc(C(=O)O)c(N=Nc2ccccc2)c(=O)[nH]1` it is “inactive”.
The same measure, in the same setting: the entry for `S=c1nc(-c2nc(=S)[nH]c3c2CCCCCCCCCC3)c2c([nH]1)CCCCCCCCCC2` is “inactive”.
Take `CN(C)CCCN=C(N)N`: the Potency result is “inactive”.
Same read-out and setting: the entry for `N#CCCn1c(=O)c(-c2cc(F)cc(F)c2)nc2cnc(Oc3cccc(Cl)c3)nc21` is “inactive”; for `O=C(O)c1cc(C(=O)O)cc(N2C(=O)c3ccccc3C2=O)c1` it is “inactive”; for `O=S(=O)(O)c1cc(S(=O)(=O)O)c2c(N=Nc3cccc4ccccc34)c(O)ccc2c1` it is “inactive”.
As for `C#CCOC(=O)[C@H](N)CC(N)=O`, the Potency result is “inactive”.
On the same count and under the same terms, under `Cc1ccc(N=Nc2c(O)ccc3cc(S(=O)(=O)O)ccc23)cc1` stands “inactive”.
As to `Cc1ccc(N=Nc2c(O)c(S(=O)(=O)O)cc3cc(S(=O)(=O)O)ccc23)c(C)c1`, the Potency result is “inactive”.
Still for that read-out and setting: the entry for `CN(Cc1cc(Br)cc(Br)c1O)Cc1c(O)ccc2ccccc12` is “inactive”.
Same read-out and setting: the entry for `O=C(O)CC(CC(=O)O)C(=O)O` is “inactive”.
In the case of `O=S(=O)(O)c1cc(O)c2c(O)c(N=Nc3cccc4ccccc34)c(S(=O)(=O)O)cc2c1`, the Potency result was “inactive”.
On to `COCCn1c(=O)c(-c2ccc(OC)cc2)nc2cnc(Oc3ccccc3)nc21`, for which the Potency result was “inactive”.
With `CNS(=O)(=O)c1ccccc1C(=N)c1ccccc1`, the Potency result is “inactive”.
On the same count and under the same terms, under `C[N+]1(CCN=C=NC2CCCCC2)CCOCC1` stands “inactive”.
On to `O=S(=O)(O)c1ccc(N=Nc2ccc3c(S(=O)(=O)O)cccc3c2O)c2ccccc12`, for which the Potency result is “inactive”.
As to `CN(C)CN1CSC(=S)N(CN(C)C)C1`, the Potency entry is “inactive”.
Take `FC(F)(F)c1cc(NC(=S)N2c3ccccc3-n3cccc3[C@H]2c2cccnc2)cc(C(F)(F)F)c1`: the Potency result is “inactive”.
On to `COc1ccc([C@@H](C)c2cc3c(cc2O)OCO3)cc1`, for which the Potency entry was “inactive”.
Regarding `CN(C)Cc1cc(C(C)(C)C)cc(CNC2CCCCC2)c1O`, the Potency entry was “inactive”.
On to `O=C1OC2(c3ccc(O)cc3Oc3cc(O)ccc32)c2c1c(-c1ccccc1)c(-c1ccccc1)c(-c1ccccc1)c2-c1ccccc1`, for which the Potency result was “inactive”.
Consider `O=S(=O)(O)c1ccc2c(N=Nc3c(O)ccc4ccccc34)cccc2c1`, for which the Potency entry is “inactive”.
As to `Nc1cc2c(nc3c4ccccc4c(N)cc3[n+]2-c2cccc3ccccc23)c2ccccc12` (tested in a mixture with another compound), the Potency result is “inactive”.
As for `O=S(=O)(O)c1ccc2c(N=Nc3cccc4ccccc34)c(O)c(S(=O)(=O)O)cc2c1`, the Potency result is “inactive”.
`S[C@@H]1CCCN(Cc2ccccc2)C1`: the Potency result was “inactive”.
For `CS(=O)(=O)c1ccc(/C=N\NC(N)=S)cc1`, the Potency entry is “inactive”.
With `N#CC(=NCCO)C1=C(O)c2ccccc2C1=O`, the Potency entry is “inactive”.
Turning to `Cc1ccc(CCCC(=O)O)cc1C`, the Potency result is “inactive”.

The target of another assay is Cytochrome P450 3A4 (Homo sapiens) (UniProt P08684). As to the kind of experiment: qHTS Assay for Activators of Cytochrome P450 3A4 (AID 885; active = well fitted curve in the direction sought with a large enough effect; an effect the other way counts as inactive or inconclusive; also: nearly all actives have a fitted effect of over 65% in size). As to conditions: recombinant CYP3A4, Luciferin-PPXE luminescence, 60 min; series mostly up to 11.4 µM. A digest of the protocol: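 Quantitative HTS format: compounds preincubated with 20nM human CYP3A4 and Luciferin-PPXE substrate at KM, reaction started by NADPH regeneration, stopped after 60 min, luciferase luminescence read 20 min later.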
Cytochrome P450 3A4 (Homo sapiens), sequence (P08684 whole entry, looked up): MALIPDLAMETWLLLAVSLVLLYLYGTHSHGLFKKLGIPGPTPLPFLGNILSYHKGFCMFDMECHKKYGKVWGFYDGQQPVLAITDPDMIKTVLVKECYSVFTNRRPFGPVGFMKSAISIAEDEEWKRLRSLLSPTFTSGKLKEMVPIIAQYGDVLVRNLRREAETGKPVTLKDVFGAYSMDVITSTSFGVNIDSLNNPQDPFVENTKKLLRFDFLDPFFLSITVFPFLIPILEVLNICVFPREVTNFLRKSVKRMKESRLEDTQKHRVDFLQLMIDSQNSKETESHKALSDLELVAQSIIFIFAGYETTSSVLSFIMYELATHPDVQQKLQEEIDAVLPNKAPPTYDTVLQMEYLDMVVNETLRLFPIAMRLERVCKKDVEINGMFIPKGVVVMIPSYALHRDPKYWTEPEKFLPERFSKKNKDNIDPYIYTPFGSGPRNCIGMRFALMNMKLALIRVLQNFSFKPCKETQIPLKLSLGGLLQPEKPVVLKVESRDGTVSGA
For the compound `CN(C)c1ccc(C(c2ccc(N(C)C)cc2)c2ccc([N+](=O)[O-])cc2)cc1`, the Potency result was “inactive”.
For `N#CCCn1c(=O)c(-c2cc(F)cc(F)c2)nc2cnc(Oc3cccc(Cl)c3)nc21`, the Potency result was “inactive”.
Take `CN(Cc1cc(Br)cc(Br)c1O)Cc1c(O)ccc2ccccc12`: the Potency entry is “inactive”.
Take `COc1ccc([C@@H](C)c2cc3c(cc2O)OCO3)cc1`: the Potency result is “inactive”.
Same read-out and setting: the entry for `S[C@@H]1CCCN(Cc2ccccc2)C1` is “inactive”.

For the next assay, the target named is Cytochrome P450 2D6 (Homo sapiens) (UniProt P10635). As to the kind of experiment: qHTS Assay for Inhibitors and Substrates of Cytochrome P450 2D6 (AID 891; active = well fitted curve in the direction sought with a large enough effect; an effect the other way counts as inactive or inconclusive; also: nearly all actives have a fitted effect of over 60% in size; also: potency is read from the fitted curve at half-maximal effect). As to conditions: recombinant CYP2D6, luciferin-ME EGE luminescence; series mostly up to 11.4 µM. A digest of the protocol:
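Human CYP2D6 (5 nM) with 30 uM Luciferin-ME EGE (at Km) in 100 mM KPO4, compound preincubated 10 min, then NADPH regeneration system for 60 min at room temperature. Luciferin read by luminescence; normalized to 1.43 uM quinidine.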
As for `O=S(=O)(O)c1cc(S(=O)(=O)O)c2c(N=Nc3cccc4ccccc34)c(O)ccc2c1`, the Potency entry was “inactive”.
Same read-out and setting: the figure for `CN(Cc1cc(Br)cc(Br)c1O)Cc1c(O)ccc2ccccc12` is 1.58 µM (active); for `Nc1cc2c(nc3c4ccccc4c(N)cc3[n+]2-c2cccc3ccccc23)c2ccccc12` (tested in a mixture with another compound) it is 1.58 µM (active).
Same read-out and setting: the figure for `S[C@@H]1CCCN(Cc2ccccc2)C1` is 0.794 µM (active).

A further assay deals with Cytochrome P450 2C19 (Homo sapiens) (UniProt P33261). As to the kind of experiment: qHTS Assay for Inhibitors and Substrates of Cytochrome P450 2C19 (AID 899; active = well fitted curve in the direction sought with a large enough effect; an effect the other way counts as inactive or inconclusive; also: nearly all actives have a fitted effect of over 60% in size; also: potency is read from the fitted curve at half-maximal effect). As to conditions: recombinant CYP2C19, luciferin-H EGE luminescence; series mostly up to 11.4 µM. A digest of the protocol: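 Human CYP2C19 (5nM) with Luciferin-H EGE at 10uM (its KM) in 50mM KPO4 was preincubated with compound for 10 min at 37C. NADPH regeneration started a 60 min 37C reaction. Luciferin was read by luminescence, normalized to 57uM ketoconazole.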
Cytochrome P450 2C19 (Homo sapiens), sequence (P33261 whole entry, looked up): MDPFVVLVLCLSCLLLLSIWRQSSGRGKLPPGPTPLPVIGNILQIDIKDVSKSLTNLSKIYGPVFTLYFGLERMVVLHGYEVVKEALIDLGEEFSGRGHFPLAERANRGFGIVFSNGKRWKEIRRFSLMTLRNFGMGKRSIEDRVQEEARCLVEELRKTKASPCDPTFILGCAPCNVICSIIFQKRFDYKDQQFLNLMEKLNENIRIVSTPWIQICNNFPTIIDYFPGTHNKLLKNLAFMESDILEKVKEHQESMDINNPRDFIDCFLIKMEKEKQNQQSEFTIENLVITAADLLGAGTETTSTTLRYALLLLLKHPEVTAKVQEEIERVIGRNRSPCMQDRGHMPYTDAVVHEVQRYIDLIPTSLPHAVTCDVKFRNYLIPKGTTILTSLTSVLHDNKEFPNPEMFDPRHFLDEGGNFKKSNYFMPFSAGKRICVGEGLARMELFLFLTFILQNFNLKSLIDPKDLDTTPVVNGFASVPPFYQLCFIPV
On to `O=S(=O)(O)c1cc(S(=O)(=O)O)c2c(N=Nc3cccc4ccccc34)c(O)ccc2c1`, for which the Potency result was “inactive”.
On the same count and under the same terms, under `CN(Cc1cc(Br)cc(Br)c1O)Cc1c(O)ccc2ccccc12` stands 0.501 µM (active); under `CN(C)CN1CSC(=S)N(CN(C)C)C1`, 3.16 µM (active).
Turning to `S[C@@H]1CCCN(Cc2ccccc2)C1`, the Potency is 3.16 µM (active).

Values taken from PubChem BioAssay (NCATS).
